# Screens (PubChem BioAssay)
# Pf growth 48h – Primary qHTS for delayed death inhibitors of the malarial parasite plastid, 48 hour incubation; 310,000 tested, 5.9% active; Potency, µM (highest dose often 28.7 µM), for the others: top-dose activity change, negative = inhibition, hits mostly inhibitors; P. falciparum luciferase growth in erythrocytes, 48 h; AID 504832, 2011; also: % is scaled to controls: 0 for no effect and ±100 for the full control effect
#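 Growth was read as firefly luciferase luminescence after a 48 h, 37 C, 5% CO2 exposure of compounds to reporter-bearing P. falciparum cultures (0.1% parasitemia, 2% hematocrit final) in Albumax-supplemented RPMI 1640.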
# Pf growth 96h – Primary qHTS for delayed death inhibitors of the malarial parasite plastid, 96 hour incubation. P. falciparum luciferase reporter growth, 96 h. Potency, µM (doses to about 28.7 µM), inactives show at the top dose activity change, negative = inhibition, actives largely listed as inhibitors. 320,000 tested, 6.9% active; also: % is scaled to controls: 0 for no effect and ±100 for the full control effect
#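 Compounds incubated with erythrocytes infected by luciferase-expressing P. falciparum (2% hematocrit, 0.05% parasitemia final) for 96 hours, 37 C in 5% CO2. Growth inhibition scored as decreased luciferase luminescence.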
# NS1 function inh – qHTS Assay for Inhibitors of Influenza NS1 Protein Function | Potency, µM (doses to about 46.1 µM), inactives show at the top dose activity, positive = more growth | 270,000 tested, 0.4% active | AID 2326, 2010; calls by dose curve; also: actives are rising curves; nearly all actives have a fitted effect of over 50% in size
#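 A cell-based growth assay was used: compounds that relieve NS1-induced slow growth of budding yeast raise OD600. Assay medium was yeast nitrogen base with ammonium sulphate and -URA supplement, pH 6.0, with 2% galactose.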
# Sm TGR inh – qHTS Assay for the Inhibitors of Schistosoma Mansoni Peroxiredoxins; 360,000 tested, 3% active; AID 485364, 2010; Potency, µM (series often up to 114 µM), inactives show at the top dose activity change, negative = inhibition, usual class: inhibitors; purified TGR, DTNB reduction, TNB absorbance 405 nm; also: % is scaled to controls: 0 for no effect and ±100 for the full control effect; nearly all actives have a fitted effect of over 60% in size
#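 TGR 20 nM + NADPH 100 uM (dispensed conc.), cpd preinc 15 min RT; start with NADPH (500 uM addition) then DTNB (15 mM addition). Kinetic TNB absorbance, 405 nm filter. Four-parameter Hill fit across titration.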
# AMA1 RON2 block – qHTS for Inhibitors of AMA1-RON; Towards Development of Antimalarial Drug Lead: Primary Screen; AlphaScreen AMA1-biotinylated RON2 peptide binding; Potency, µM (top dose mostly 58.2 µM), for the others: at the top dose activity change, negative = inhibition, most hits filed as inhibitors; 360,000 tested, 0.2% active; AID 720542, 2013;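 also: 0% = vehicle wells and -100% = peptide control; nearly all actives have a fitted effect of over 45% in size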
#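 AMA1 (3D7) with his tag at 25 nM final met compounds first, then biotinylated RON2 peptide at 25 nM; detection used donor plus acceptor beads, 10 µg/mL apiece, read by AlphaScreen after 30 min at room temperature.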
# An asterisk follows results filed as active; ? = inconclusive; / = not tested or not shown; [ ] = dose if it differs, or a comment. This is a sample that favours compounds with a hit; in the whole collection about 11% have one here. Unless noted, calls follow the shape of the dose curve; as a rule, active = well fitted curve in the direction sought with a large enough effect; inconclusive = small, poorly fitted or top-dose-only effect, or another doubt; inactive = no such curve, though single readings can be large; an effect the other way counts as inactive or inconclusive. Potency is read from the fitted curve at half-maximal effect.
SMILES,Pf growth 48h,Pf growth 96h,NS1 function inh,Sm TGR inh,AMA1 RON2 block
COc1cc([C@H]2c3cc4c(cc3[C@@H](O[C@H]3O[C@H]5CO[C@@H](C)O[C@H]5[C@@H](O)[C@@H]3O)[C@@H]3COC(=O)[C@H]23)OCO4)cc(OC)c1O,13.5µM*,13.5µM*,/,/,/
CCOC(=O)c1c(C)oc2c1c(C=NCCC(=O)O)c(O)c1ccccc12,-4.7%,-11.9%,/,-10.0%,70.2%
O=C(Cn1c(=O)n(-c2ccccc2Cl)c(=O)c2sc3ccccc3c21)NC1CCCC1,/,/,/,1.4%,/
N#C/C(=C\c1ccc(OCc2ccccc2)cc1)C(=O)Nc1nc2c(s1)CCN(Cc1ccccc1)C2,8.28µM*,?,-20.0%,-7.0%,7.0%
CCOC(=O)C1CCCN(Cc2c(C(=O)N3CCOCC3)nc3ccccn23)C1 (stereo not given),61.1%,9.28µM*,-1.5%,-30.4%,4.1%
CCOC(=O)c1c(/N=C/c2c(O)n(-c3cccc(C)c3)c(=O)[nH]c2=O)sc2c1CCCC2,8.0%,?,9.3%,89.1µM*,-10.0%
CCN(CC)c1ccc(CNc2ccc3c(c2)ncn3C(C)(C)C)cc1,-26.8%,0.8%,-2.5%,?,28.2µM*
Cc1ccc2cc(CCl)c(Cl)nc2c1,-17.3%,1.6%,-31.8%,25.1µM*,?
Cc1ccccc1-n1nnnc1SCc1csc(-c2ccccc2)n1,/,9.28µM*,-5.1%,13.4%[11.4 µM],4.6%
CC(OC(=O)CCN=C1NS(=O)(=O)c2ccccc21)C(=O)Nc1ccc(N(C)C)cc1 (stereo not given),0.8%,?,/,2.2%,-4.5%
CC(/C=N/N1CCN(Cc2ccccc2)CC1)=C\c1ccccc1,27.7%,?,/,5.8%,12.6µM*
c1ccc(OCCOc2cccc3cccnc23)cc1,50.1%,10.4µM*,-2.7%,8.9%,1.1%
COc1ccccc1NC(=O)C12CC3CC(C1)CC(c1ccc(C)cc1)(C3)C2,0.657µM*,66.4%,21.2%,30.6%,18.0%
Cc1c(CC(=O)NCCc2ccccc2F)c(=O)oc2cc(O)c(Cl)cc12,/,/,/,9.0%,/
O=C(Nc1ccc(Cl)c(S(=O)(=O)N2CCOCC2)c1)c1ccc2c(c1)OCO2,/,/,/,/,-24.1%
COc1ccc(C2CC(=O)C(C3NCCc4ccccc43)=C(O)C2n2cncn2)cc1 (stereo not given),16.5µM*,65.8%,/,0.6%,-9.9%
O=C(CN1C(=O)NC2(CCCCC2)C1=O)Nc1cc(C(F)(F)F)ccc1N1CCOCC1,?,38.9%,/,2.1%,13.2%
COc1cc2c(cc1OC)-c1cc(NC3CCCC3)nc(=O)n1CC2,?,5.8%[5.75 µM],-13.1%,-14.8%,-9.0%
Cc1cccc(-c2nc(CN3CCCC(C(=O)NCCc4ccc(Cl)cc4)C3)c(C)o2)c1 (stereo not given),/,/,/,-2.3%,/
CCc1nnc(SCC(=O)Nc2ccc3c(c2)OCO3)n1CC,14.5%,?,13.5%,-12.8%,8.0%
O=C(Nc1c(O)c2ccccc2[nH]c1=O)c1ccco1,12.8%,50.5%,-42.3%,4.7%,-5.3%
S=C1NC2(CCCC2)N=C1c1ccccc1,7.1%,0.4%,/,-3.1%,16.5%
CCC(C)(C)n1nnnc1C(c1ccc(C)cc1)N1CCN(Cc2ccc3c(c2)OCO3)CC1 (stereo not given),14.7µM*,?,2.9%,2.1%,-2.2%
CCN(c1ccccc1)S(=O)(=O)c1ccc(Cl)c(NC(=O)CN2CCCCCC2)c1,5.86µM*,?,-1.3%,-2.7%,-19.3%
Nc1nonc1C(=O)NCCNS(=O)(=O)c1ccc(F)cc1,14.7%,2.94µM*,2.5%,-12.8%,-0.5%
SMILES,Pf growth 48h,Pf growth 96h,NS1 function inh,Sm TGR inh,AMA1 RON2 block
COc1cc(CN2CCCC(N3CCc4ccccc4C3)C2)c(Cl)cc1O (stereo not given),?,2.94µM*,-3.7%,?,23.7%
O=C(O)C12CC3CC(C1)CC(n1ncc(NCc4ccco4)c(Cl)c1=O)(C3)C2,?,-15.6%,7.0%,2.82µM*,22.1%
O=S(=O)(c1ccccc1)c1nc(-c2ccc(F)cc2)oc1NCc1ccccc1,/,/,/,9.3%,/
CN(C)c1ccc(CNC(=O)C2Cc3c(-c4ccccc4Oc4ccccc4)ccnc3O2)cc1 (stereo not given),/,/,/,/,10µM*
Cc1ccc(CNC(=O)CN2CCN(Cc3ccc(F)cc3)C2=O)cc1,/,/,/,-2.4%,/
Cc1ccc(NC(=O)C2CCN(S(=O)(=O)c3ccc4[nH]c5c(c4c3)CCCCC5)CC2)cc1,/,/,/,6.4%,/
Cc1ccc(/C=N/N2CCN(Cc3ccccc3)CC2)cc1,18.8%,33.4%,/,56.2%,12.6µM*
CCOCCn1c(N2CCCN(C)CC2)nc2ccccc21,-0.2%,?,/,/,/
c1cnc(N2CCN(c3ncc4c(n3)CCNC4)CC2)nc1,/,/,/,20.6%,/
CCN(CC)CCn1c2ccccc2c2cnc(N)c(C#N)c21,2.62µM*,2.62µM*,-7.7%,-9.7%,2.2%
CC(=O)NN1C(=O)c2ccccc2NC1c1ccc([N+](=O)[O-])o1 (stereo not given),-1.3%,25.3%,/,39.8µM*,16.3%
COc1cc(OC)cc(-c2nnc(Nc3nc4c(F)cccc4s3)o2)c1,-2.7%,11.7µM*,-1.2%,0.1%,96.1%
CCOC(=O)N1CCC(Nc2c(NCCCN3CCN(C4CCCCC4)CC3)c(=O)c2=O)CC1,-4.9%,-6.3%,/,-2.4%,10.9%
O=C(Cn1c(=O)sc2ccccc21)Nc1ccccc1,-5.8%,62.6%,-10.4%,-1.6%,-0.1%
Cc1cc(=O)oc2ccc(OCC(=O)N(Cc3ccc(F)cc3)Cc3ccco3)cc12,10.4µM*,?,-43.6%,17.8µM*,-9.6%
Cc1ccc(S(=O)(=O)c2c(N)n(CCN3CCOCC3)c3nc4ccccc4nc23)cc1C,?,9.8%,-13.7%,-6.1%,-12.7%
O=C1/C(=C\c2ccco2)SC(=S)N1c1ccc(O)cc1,-21.1%,13.0%,-28.8%,?,-22.2%
OC(COCc1ccc(Cl)cc1)CN1CC=C(c2ccccc2)CC1 (stereo not given),9.28µM*,3.29µM*,-45.8%,-15.8%,5.8%
Cc1ccc(S(=O)(=O)c2nc(-c3ccccc3)oc2NCc2cccnc2)cc1,?,?,-49.4%,?,-0.6%
CC(C)(C)Cc1nnc(NC(=O)CSc2ccccc2)s1,13.8%,?,22.0%,4.5%,0.2%
